Laboratory results taken from PubChem BioAssay (Tox21).
Records with an inconclusive call do not appear. Where a call stands in place of a potency, no number is given. Values without a mark were called inactive. Activity calls are given as the source filed them. Unless noted, calls follow the shape of the dose curve; as a rule, active = well fitted curve in the direction sought with a large enough effect in the repeat runs; inconclusive = weak or mixed curves; inactive = no such curve, though single readings can be large; an effect the other way counts as inactive or inconclusive.

test: qHTS assay to identify small molecule antagonists of the TGF-beta/Smad signaling pathway - cell viability counter screen (AID 1346824); conditions: SBE-bla HEK293T viability, CellTiter-Glo luminescence; series mostly up to 76.8 µM; also: nearly all actives have a fitted effect of over 50% in size
In short: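 SBE-bla HEK 293T cells were plated overnight at 37 C, then given compounds in DMSO plus TGF-beta1 (added as 0.25 ng/mL solution) for 5 hr. After the bla read, CellTiter-Glo was added to the same wells and luminescence read after 30 min at room temperature.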

Row | SMILES | outcome
1 | CCN(CC)CCOc1ccccc1C(=O)CCc1ccccc1 | inactive
2 | CC(C)COC(=O)COc1cc(Cl)c(Cl)cc1Cl | inactive
3 | CCOCCC(=O)OCC | inactive
4 | O=C(O)c1cc(Cl)cc(Cl)c1O | inactive
5 | CC(O)Cn1cnc2c1c(=O)n(C)c(=O)n2C (centres undefined) | inactive
6 | COC(=O)CC(C(C)=O)C(=O)OC (centres undefined) | inactive
7 | CCc1ccc(C)cc1 | inactive
8 | Cc1ccc(NC(=O)N(C)C)cc1NC(=O)N(C)C | inactive
9 | O=C(O)c1ccc(O)cc1O | inactive
10 | OCC(CO)n1cnc(-c2ccc(F)cc2)c1-c1ccnc(Oc2ccccc2)n1 | inactive
11 | CC(=O)Oc1cccc(O)c1 | inactive
12 | CC(C)c1ccc(C#N)cc1 | inactive
13 | N[C@@H](Cc1cc(I)c(O)c(I)c1)C(=O)O | inactive
14 | CSSc1ccoc1C | inactive
15 | CNc1c2c(nn1C)CCCC2 | inactive
16 | ClC1=C(Cl)C1(Cl)Cl | inactive

test: qHTS assay to identify small molecule agonists of the TGF-beta/Smad signaling pathway - cell viability counter screen (AID 1346829); conditions: SBE-bla HEK293T viability, CellTiter-Glo luminescence, 5 h; series mostly up to 76.8 µM; also: top concentration of the series differs between compounds; nearly all actives have a fitted effect of over 45% in size
In short: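 SBE-bla HEK 293T cells plated overnight, compound exposure 5 hr at 37 C. Viability read in the same wells by CellTiter-Glo luminescence after 30 min at room temperature, following the beta-lactamase read.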

Row | SMILES | Potency | activity change, negative = cytotoxicity
17 | O=C(CCS)OCC(COC(=O)CCS)(COC(=O)CCS)COC(=O)CCS | inactive | –
18 | C/C(C=O)=C\c1ccccc1 | inactive | –
19 | O=C(O)CCS | inactive | –
20 | CC1C(C)(C)C2=C(C(=O)CCC2)C1(C)C (centres undefined) | inactive | –
21 | CC(C)CC(O)CC(C)C | inactive | –
22 | CCCCCc1ccco1 | inactive | –
23 | NC(=O)c1ccccc1[N+](=O)[O-] | inactive | –
24 | O=C(O)c1cccc(C[C@@H]2COc3ccc(OCc4nc5cc(F)ccc5s4)cc3[C@@H]2O)c1 | inactive | –
25 | CCCCCC | inactive | –
26 | CC(C)(C(=O)c1cccnc1)c1cccnc1 | inactive | –
27 | Cc1cc(CCC(=O)OCCOCCOCCOC(=O)CCc2cc(C)c(O)c(C(C)(C)C)c2)cc(C(C)(C)C)c1O | inactive | –
28 | O=C(O)CO | inactive | –
29 | O=C(O)CCC(=O)OC[C@@H](NC(=O)C(Cl)Cl)[C@H](O)c1ccc([N+](=O)[O-])cc1 | inactive | –
30 | Nc1ccc(N=Nc2ccc(N)cc2)cc1 | inactive | –
31 | CC(C)(C)CCCCCCOC(=O)c1ccccc1C(=O)OCCCCCCC(C)(C)C | inactive | –
32 | CC(C)C(=O)OCCOc1ccccc1 | inactive | –
33 | CCCCCCCCCCCCCCN(C)C | – | 4.77% [at 15.8 µM]
34 | BrC(Br)C(Br)Br | inactive | –
35 | COc1cc(NS(=O)(=O)c2ccc(N)cc2)nc(C)n1 | inactive | –
36 | COc1ccc(CCN(C)CCCN2CCc3cc(OC)c(OC)cc3CC2=O)cc1OC | inactive | –

Row | SMILES | Potency | activity change, negative = cytotoxicity
37 | O=NN(CCCl)C(=O)NCCCl | inactive | –
38 | O=C(Nc1ccc(C(=O)O)c(O)c1)c1ccccc1 | inactive | –
39 | C=C(C)C(=O)OCCC(F)(F)C(F)(F)C(F)(F)C(F)(F)C(F)(F)C(F)(F)F | inactive | –
40 | CCN(CC)CCOc1ccccc1C(=O)CCc1ccccc1 | inactive | –
41 | CC(C)COC(=O)COc1cc(Cl)c(Cl)cc1Cl | inactive | –
42 | CCOCCC(=O)OCC | inactive | –
43 | O=C(O)c1cc(Cl)cc(Cl)c1O | inactive | –
44 | CC(O)Cn1cnc2c1c(=O)n(C)c(=O)n2C (centres undefined) | inactive | –
45 | COC(=O)CC(C(C)=O)C(=O)OC (centres undefined) | inactive | –
46 | CCc1ccc(C)cc1 | inactive | –
47 | Cc1ccc(NC(=O)N(C)C)cc1NC(=O)N(C)C | inactive | –
48 | O=C(O)c1ccc(O)cc1O | inactive | –
49 | OCC(CO)n1cnc(-c2ccc(F)cc2)c1-c1ccnc(Oc2ccccc2)n1 | inactive | –
50 | CC(=O)Oc1cccc(O)c1 | inactive | –
51 | CC(C)c1ccc(C#N)cc1 | inactive | –
52 | N[C@@H](Cc1cc(I)c(O)c(I)c1)C(=O)O | inactive | –
53 | CSSc1ccoc1C | inactive | –
54 | CNc1c2c(nn1C)CCCC2 | inactive | –
55 | ClC1=C(Cl)C1(Cl)Cl | inactive | –

test: qHTS assay to identify small molecule agonists of the TGF-beta/Smad signaling pathway (AID 1346859; active = well fitted activation curve with a large enough effect in the signal ratio in the repeat runs, not every such curve was filed as active; the % refers to the signal ratio); conditions: SBE-bla HEK293T, TGF-beta/Smad beta-lactamase reporter, 5 h; series mostly up to 76.8 µM
In short: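 Dual-wavelength fluorescence (460/530 nm emission) quantified beta-lactamase expression under the Smad binding element in HEK 293T cells following 5 hr compound treatment at 37 C.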

Row | SMILES | Potency | activation
56 | O=C(CCS)OCC(COC(=O)CCS)(COC(=O)CCS)COC(=O)CCS | inactive | –
57 | C/C(C=O)=C\c1ccccc1 | inactive | –
58 | O=C(O)CCS | inactive | –
59 | CC1C(C)(C)C2=C(C(=O)CCC2)C1(C)C (centres undefined) | inactive | –
60 | CC(C)CC(O)CC(C)C | inactive | –
61 | CCCCCc1ccco1 | inactive | –
62 | NC(=O)c1ccccc1[N+](=O)[O-] | inactive | –
63 | O=C(O)c1cccc(C[C@@H]2COc3ccc(OCc4nc5cc(F)ccc5s4)cc3[C@@H]2O)c1 | inactive | –
64 | CCCCCC | inactive | –
65 | CC(C)(C(=O)c1cccnc1)c1cccnc1 | inactive | –
66 | Cc1cc(CCC(=O)OCCOCCOCCOC(=O)CCc2cc(C)c(O)c(C(C)(C)C)c2)cc(C(C)(C)C)c1O | inactive | –
67 | O=C(O)CO | inactive | –
68 | O=C(O)CCC(=O)OC[C@@H](NC(=O)C(Cl)Cl)[C@H](O)c1ccc([N+](=O)[O-])cc1 | inactive | –
69 | Nc1ccc(N=Nc2ccc(N)cc2)cc1 | inactive | –
70 | CC(C)(C)CCCCCCOC(=O)c1ccccc1C(=O)OCCCCCCC(C)(C)C | inactive | –
71 | CC(C)C(=O)OCCOc1ccccc1 | inactive | –
72 | CCCCCCCCCCCCCCN(C)C | – | -0.505% [at 15.8 µM]
73 | BrC(Br)C(Br)Br | inactive | –
74 | COc1cc(NS(=O)(=O)c2ccc(N)cc2)nc(C)n1 | inactive | –
75 | COc1ccc(CCN(C)CCCN2CCc3cc(OC)c(OC)cc3CC2=O)cc1OC | inactive | –

Row | SMILES | Potency | activation
76 | O=NN(CCCl)C(=O)NCCCl | inactive | –
77 | O=C(Nc1ccc(C(=O)O)c(O)c1)c1ccccc1 | inactive | –
78 | C=C(C)C(=O)OCCC(F)(F)C(F)(F)C(F)(F)C(F)(F)C(F)(F)C(F)(F)F | inactive | –
79 | CCN(CC)CCOc1ccccc1C(=O)CCc1ccccc1 | inactive | –
80 | CC(C)COC(=O)COc1cc(Cl)c(Cl)cc1Cl | inactive | –
81 | CCOCCC(=O)OCC | inactive | –
82 | O=C(O)c1cc(Cl)cc(Cl)c1O | inactive | –
83 | CC(O)Cn1cnc2c1c(=O)n(C)c(=O)n2C (centres undefined) | inactive | –
84 | COC(=O)CC(C(C)=O)C(=O)OC (centres undefined) | inactive | –
85 | CCc1ccc(C)cc1 | inactive | –
86 | Cc1ccc(NC(=O)N(C)C)cc1NC(=O)N(C)C | inactive | –
87 | O=C(O)c1ccc(O)cc1O | inactive | –
88 | OCC(CO)n1cnc(-c2ccc(F)cc2)c1-c1ccnc(Oc2ccccc2)n1 | inactive | –
89 | CC(=O)Oc1cccc(O)c1 | inactive | –
90 | CC(C)c1ccc(C#N)cc1 | inactive | –
91 | N[C@@H](Cc1cc(I)c(O)c(I)c1)C(=O)O | inactive | –
92 | CSSc1ccoc1C | inactive | –
93 | CNc1c2c(nn1C)CCCC2 | inactive | –
94 | ClC1=C(Cl)C1(Cl)Cl | inactive | –
